Where two headings read alike, the source gives them in different places.
Assays:
[1] = tested on: MAPK10; details: read-out: apparent Kd, n = 1
[2] = tested on: PBK; details: read-out: apparent Kd, n = 1
[3] = compound concentrations:100 nM and 1000 nM (sheet 'Lestaurtinib' of Supplementary Table 1),run:Lestaurtinib_02606_R3,Plate:MR019
[4] = compound concentrations:100 nM and 1000 nM (sheet 'Lestaurtinib' of Supplementary Table 1),run:Lestaurtinib_02748_R3,Plate:MR024
[5] = compound concentrations:100 nM and 1000 nM (sheet 'Lestaurtinib' of Supplementary Table 1),run:Lestaurtinib_02766_R1,Plate:MR027

Lestaurtinib gave a potency estimated from few doses ([1]; compound concentrations:100 nM and 1000 nM (sheet 'Lestaurtinib' of Supplementary Table 1),run:Lestaurtinib_02482_R1,Plate:MR011) of 469 nM, a potency estimated from few doses ([1]; compound concentrations:100 nM and 1000 nM (sheet 'Lestaurtinib' of Supplementary Table 1),run:Lestaurtinib_02482_R2,Plate:MR011) of 898 nM and a potency estimated from few doses ([1]; compound concentrations:100 nM and 1000 nM (sheet 'Lestaurtinib' of Supplementary Table 1),run:Lestaurtinib_02482_R3,Plate:MR011) of 612 nM. It also gave a potency estimated from few doses ([1]; compound concentrations:100 nM and 1000 nM (sheet 'Lestaurtinib' of Supplementary Table 1),run:Lestaurtinib_02487_R1,Plate:MR012) of 798 nM, a potency estimated from few doses ([1]; compound concentrations:100 nM and 1000 nM (sheet 'Lestaurtinib' of Supplementary Table 1),run:Lestaurtinib_02487_R2,Plate:MR012) of 744 nM and a potency estimated from few doses ([1]; compound concentrations:100 nM and 1000 nM (sheet 'Lestaurtinib' of Supplementary Table 1),run:Lestaurtinib_02566_R1,Plate:MR014) of 712 nM. For the same substance, the potency estimated from few doses ([1]; compound concentrations:100 nM and 1000 nM (sheet 'Lestaurtinib' of Supplementary Table 1),run:Lestaurtinib_02572_R1,Plate:MR015) was 896 nM, the potency estimated from few doses ([1]; compound concentrations:100 nM and 1000 nM (sheet 'Lestaurtinib' of Supplementary Table 1),run:Lestaurtinib_02577_R2,Plate:MR016) was 636 nM and the potency estimated from few doses ([1]; compound concentrations:100 nM and 1000 nM (sheet 'Lestaurtinib' of Supplementary Table 1),run:Lestaurtinib_02577_R3,Plate:MR016) was 743 nM. It also gave a potency estimated from few doses ([1]; compound concentrations:100 nM and 1000 nM (sheet 'Lestaurtinib' of Supplementary Table 1),run:Lestaurtinib_02584_R1,Plate:MR017) of 744 nM, a potency estimated from few doses ([1]; compound concentrations:100 nM and 1000 nM (sheet 'Lestaurtinib' of Supplementary Table 1),run:Lestaurtinib_02584_R3,Plate:MR017) of 692 nM and a potency estimated from few doses ([1]; compound concentrations:100 nM and 1000 nM (sheet 'Lestaurtinib' of Supplementary Table 1),run:Lestaurtinib_02601_R1,Plate:MR018) of 819 nM. It also gave a potency estimated from few doses [1, 3] of 845 nM, a potency estimated from few doses ([1]; compound concentrations:100 nM and 1000 nM (sheet 'Lestaurtinib' of Supplementary Table 1),run:Lestaurtinib_02624_R1,Plate:MR020) of 802 nM and a potency estimated from few doses ([1]; compound concentrations:100 nM and 1000 nM (sheet 'Lestaurtinib' of Supplementary Table 1),run:Lestaurtinib_02624_R2,Plate:MR020) of 1320 nM. The potency estimated from few doses ([1]; compound concentrations:100 nM and 1000 nM (sheet 'Lestaurtinib' of Supplementary Table 1),run:Lestaurtinib_02624_R3,Plate:MR020) was 818 nM, the potency estimated from few doses ([1]; compound concentrations:100 nM and 1000 nM (sheet 'Lestaurtinib' of Supplementary Table 1),run:Lestaurtinib_02724_R1,Plate:MR021) was 870 nM and the potency estimated from few doses ([1]; compound concentrations:100 nM and 1000 nM (sheet 'Lestaurtinib' of Supplementary Table 1),run:Lestaurtinib_02724_R2,Plate:MR021) was 518 nM. The potency estimated from few doses ([1]; compound concentrations:100 nM and 1000 nM (sheet 'Lestaurtinib' of Supplementary Table 1),run:Lestaurtinib_02724_R3,Plate:MR021) was 573 nM, the potency estimated from few doses ([1]; compound concentrations:100 nM and 1000 nM (sheet 'Lestaurtinib' of Supplementary Table 1),run:Lestaurtinib_02741_R2,Plate:MR023) was 929 nM and the potency estimated from few doses ([1]; compound concentrations:100 nM and 1000 nM (sheet 'Lestaurtinib' of Supplementary Table 1),run:Lestaurtinib_02748_R1,Plate:MR024) was 747 nM. It also gave a potency estimated from few doses ([1]; compound concentrations:100 nM and 1000 nM (sheet 'Lestaurtinib' of Supplementary Table 1),run:Lestaurtinib_02748_R2,Plate:MR024) of 824 nM, a potency estimated from few doses [1, 4] of 1610 nM and a potency estimated from few doses ([1]; compound concentrations:100 nM and 1000 nM (sheet 'Lestaurtinib' of Supplementary Table 1),run:Lestaurtinib_02765_R1,Plate:MR026) of 795 nM. It also gave a potency estimated from few doses ([1]; compound concentrations:100 nM and 1000 nM (sheet 'Lestaurtinib' of Supplementary Table 1),run:Lestaurtinib_02765_R3,Plate:MR026) of 501 nM, a potency estimated from few doses [1, 5] of 1530 nM and a potency estimated from few doses ([1]; compound concentrations:100 nM and 1000 nM (sheet 'Lestaurtinib' of Supplementary Table 1),run:Lestaurtinib_02795_R3,Plate:MR022) of 886 nM. It also gave a potency estimated from few doses ([1]; compound concentrations:100 nM and 1000 nM (sheet 'Lestaurtinib' of Supplementary Table 1),run:Lestaurtinib_02802_R2,Plate:MR029) of 1410 nM, a potency estimated from few doses ([1]; compound concentrations:100 nM and 1000 nM (sheet 'Lestaurtinib' of Supplementary Table 1),run:Lestaurtinib_02896_R1,Plate:MR030) of 532 nM and a potency estimated from few doses ([1]; compound concentrations:100 nM and 1000 nM (sheet 'Lestaurtinib' of Supplementary Table 1),run:Lestaurtinib_02896_R3,Plate:MR030) of 592 nM. For the same substance, the potency estimated from few doses ([1]; compound concentrations:100 nM and 1000 nM (sheet 'Lestaurtinib' of Supplementary Table 1),run:Lestaurtinib_03172_R1,Plate:MR031) was 784 nM, the potency estimated from few doses ([1]; compound concentrations:100 nM and 1000 nM (sheet 'Lestaurtinib' of Supplementary Table 1),run:Lestaurtinib_03172_R2,Plate:MR031) was 591 nM and the potency estimated from few doses ([1]; compound concentrations:100 nM and 1000 nM (sheet 'Lestaurtinib' of Supplementary Table 1),run:Lestaurtinib_03252_R1,Plate:MR032) was 932 nM. For the same substance, the potency estimated from few doses ([1]; compound concentrations:100 nM and 1000 nM (sheet 'Lestaurtinib' of Supplementary Table 1),run:Lestaurtinib_03252_R2,Plate:MR032) was 717 nM, the potency estimated from few doses ([1]; compound concentrations:100 nM and 1000 nM (sheet 'Lestaurtinib' of Supplementary Table 1),run:Lestaurtinib_03260_R2,Plate:MR033) was 671 nM and the potency estimated from few doses ([2]; compound concentrations:100 nM and 1000 nM (sheet 'Lestaurtinib' of Supplementary Table 1),run:Lestaurtinib_02364_R3,Plate:MR002) was 2310 nM. The potency estimated from few doses ([2]; compound concentrations:100 nM and 1000 nM (sheet 'Lestaurtinib' of Supplementary Table 1),run:Lestaurtinib_02381_R2,Plate:MR004) was 1820 nM, the potency estimated from few doses ([2]; compound concentrations:100 nM and 1000 nM (sheet 'Lestaurtinib' of Supplementary Table 1),run:Lestaurtinib_02606_R1,Plate:MR019) was 1970 nM and the potency estimated from few doses [2, 3] was 2120 nM. The potency estimated from few doses ([2]; compound concentrations:100 nM and 1000 nM (sheet 'Lestaurtinib' of Supplementary Table 1),run:Lestaurtinib_02741_R1,Plate:MR023) was 1530 nM, the potency estimated from few doses [2, 4] was 1440 nM and the potency estimated from few doses [2, 5] was 1690 nM. It also gave a potency estimated from few doses ([2]; compound concentrations:100 nM and 1000 nM (sheet 'Lestaurtinib' of Supplementary Table 1),run:Lestaurtinib_02766_R3,Plate:MR027) of 1760 nM and a potency estimated from few doses ([2]; compound concentrations:100 nM and 1000 nM (sheet 'Lestaurtinib' of Supplementary Table 1),run:Lestaurtinib_02896_R2,Plate:MR030) of 1580 nM.

— PMC11062922 (Nature Chemical Biology, 2023)
